# Results: PubChem BioAssay (Tox21)
# Inconclusive results are not listed. Active and inactive are the calls of the source. Calls come from the whole dose curve.
# Assay: qHTS assay to identify small molecule agonists of H2AX - cell viability counter screen (AID 1224847); note: nearly all actives have a fitted effect of over 30% in size; for activity change, negative = cytotoxicity: top concentration of the series differs between compounds
# Settings: CHO-K1 viability, CellTiter-Glo luminescence, 3 h; series mostly up to 154 µM; activity change, negative = cytotoxicity: at the top concentration
# Description: National Center for Advancing Translational Sciences [NCATS]
# NIH Chemical Genomics Center [NCGC]
# U.S. Environmental Protection Agency [EPA]
# National Institutes of Environmental Health Sciences [NIEHS]
# National Toxicology Program [NTP]
# U.S. Food and Drug Administration [FDA]
# HTRF phospho-H2AX (Ser139) assay (Cisbio Bioassays, US) enables the quantitative detection of the histone variant H2AX when phosphorylated on serine 139. When double-stranded DNA breaks, either by ionizing radiation or endogenous physiological processes, H2AX becomes phosphorylated at Ser139. This phospho-Ser139 serves as a sensitive biomarker for the detection of such breaks, localizing the site of DNA repair. So, HTRF phospho-H2AX Ser139 is a pertinent assay to study genome stability, the cell cycle, DNA repair, and it serves as a biomarker for cancer, and to understand aging. Wild type CHO-K1 cells were used to identify the inducers of Phospho-H2AX Ser 139 from the Tox21 compound collections. Also cytotoxicity of the Tox21 10K compound library against the CHO-K1 cell line was tested by measuring the cell viability using CellTiter-Glo assay (Promega, Madison, WI).
# Tox21 Assay Protocol Summary:
# The CHO-K1 cells suspended in culture medium containing 10% FBS were dispensed at 1000 cells/ 3 ul/well in 1536-well white wall/solid bottom plates (Greiner Bio-One North America, NC) using a Multidrop Combi (Thermo Fisher Scientific Inc., Waltham, MA). After the assay plates were incubated at 37C overnight, 23 nl of compounds at 15 concentrations (from 5-48 columns) or positive control (from 1 to 4 columns) were transferred to the assay plates using a Pintool station (Wako, San Diego, CA) into each well resulting in a final DMSO concentration of 0.76%. After 3hr incubation at 37C, 3 uL/well CellTiter-Glo luminescent cell viability reagent (Promega Corporation, Madison, WI) was added using a Flying Reagent Dispenser (FRD) (Aurora Discovery, CA). After incubation at room temperature for 30 min, the luminescence intensity was read using a ViewLux plate reader (PerkinElmer, Waltham, MA).
# % is set by controls: 0 for no effect and ±100 for the full control effect; potency is the fitted concentration of half-maximal effect.
Compound,"activity change, negative = cytotoxicity",Potency
CN1CN(C)CN(C)C1,0.0514% (inactive),
C=C(C)C(=O)OCCC[Si](Cl)(Cl)Cl,-2.46% (inactive),
CCCC(O)C(O)CO (stereo not given),1.02% (inactive),
CCCCCCS,0.23% (inactive),
CC1(C)C(=O)N(Br)C(=O)N1Br,-2.86% (inactive),
Oc1ccc(-c2ccccc2)c(Cl)c1,,89.8 µM (active)
Cc1cccc(C)n1,1.72% (inactive),
CC(=O)O[C@@H]1C[C@@H]2CC[C@@]1(C)C2(C)C,0.0895% (inactive),
O=Cc1ccc(F)cc1,-0.293% (inactive),
Cc1occc1SSc1ccoc1C,-1.72% (inactive),
O=C(O)Cc1ccc(OCCNC[C@H](O)c2ccccc2)cc1,1.76% [at 70.9 µM] (inactive),
CN1[C@@H]2CC[C@@H]1CC(OC(=O)C(CO)c1ccccc1)C2 (stereo not given in full),-0.507% [at 70.9 µM] (inactive),
Cc1oc(-c2ccccc2)nc1CCOc1ccc(C[C@H](Nc2ccccc2C(=O)c2ccccc2)C(=O)O)cc1,,80 µM (active)
O=S(=O)(O)CCCN1CCOCC1,1.47% (inactive),
c1cc(OCC2CO2)cc(OCC2CO2)c1 (stereo not given),6.29% (inactive),
CCCCOC(=O)C(C)CC (stereo not given),-2.46% (inactive),
C#CC(O)CCC (stereo not given),0.112% (inactive),
Cc1cccc(N(C)C)c1,-0.334% (inactive),
OCCC(O)CO (stereo not given),-0.289% (inactive),
CCCCCCCC/C=C\CCCCCCCC(=O)NCc1ccc(O)c(OC)c1,1.44% [at 70.9 µM] (inactive),

Compound,"activity change, negative = cytotoxicity",Potency
COc1cccc(O)c1,0.368% (inactive),
CC1=C(/C=C/C(C)=C/C=C/C(C)=C/C(=O)Nc2ccc(O)cc2)C(C)(C)CCC1,,103 µM (active)
Clc1cccnc1,-0.491% (inactive),
CC1=CP(=O)(c2ccccc2)CC1 (stereo not given),-1.55% (inactive),
Cc1ccc(-n2[nH]c(C)c(N=Nc3cccc(-c4cccc(C(=O)O)c4)c3O)c2=O)cc1C,-3.07% [at 70.9 µM] (inactive),
O=CC1CC1,0.386% (inactive),
CC(C)c1ccc(O)c(C(C)C)c1,,89.8 µM (active)
CCN1CCN(c2cc(-c3ccc(F)cc3)c3c(n2)CCCCCC3)CC1,-6.38% [at 31.6 µM] (inactive),
C[Si](C)(C)Cl,2.82% (inactive),
O=C(O)c1cccc(Cl)n1,3.41% (inactive),
COC(=O)CC#N,0.349% (inactive),
CCCCCCCC/C=C\CCCCCCCC(=O)N(C)CC(=O)O,,101 µM (active)
CC1(C)C(=O)N(CO)C(=O)N1CO,1.52% (inactive),
Oc1c(Br)cc(Br)c2cccnc12,7.49% [at 70.9 µM] (inactive),
C=CC(C)(CCC=C(C)C)OC(=O)/C=C/c1ccccc1 (stereo not given),-1.99% (inactive),
CCCCCCCCCC(=O)N(C)C,-8.15% (inactive),
CCOC(=O)N1CCC(=C2c3ccc(Cl)cc3CCc3cccnc32)CC1,,61.9 µM (active)
CO[Si](CCC1CCC2OC2C1)(OC)OC (stereo not given),3.25% (inactive),
CCCCCCCCCCCCCCCC,-3.6% (inactive),
CCN(CC)CCOC(=O)C1(C2CCCCC2)CCCCC1,,49.2 µM (active)
